This is a sample that favours compounds with a hit; in the whole collection about 3.5% have one here.
Mtb FBA inh = Mtb fructose-bisphosphate aldolase inhibition | purified M. tuberculosis FBA, fluorescence read-out | 360,000 tested, 2.3% active | P9WQA3 | inhibition, % at 1 µM; in the data active = inhibition above about 27%;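 also: 0% = vehicle and 100% = reference inhibitor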
Target sequence (P9WQA3 whole entry, looked up): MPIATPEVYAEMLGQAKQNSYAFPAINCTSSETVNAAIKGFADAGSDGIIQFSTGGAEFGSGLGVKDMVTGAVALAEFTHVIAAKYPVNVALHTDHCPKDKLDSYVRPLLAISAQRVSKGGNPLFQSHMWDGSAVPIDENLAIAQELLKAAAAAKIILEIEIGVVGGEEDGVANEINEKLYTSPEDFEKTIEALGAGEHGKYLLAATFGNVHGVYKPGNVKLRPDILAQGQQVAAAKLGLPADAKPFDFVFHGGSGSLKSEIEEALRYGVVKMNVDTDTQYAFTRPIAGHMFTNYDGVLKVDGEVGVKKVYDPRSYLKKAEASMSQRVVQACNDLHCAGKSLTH
Rv3671c inh = inhibitors of M. tuberculosis serine protease Rv3671c | inhibition, % at 5.96 µM | 320,000 tested, 0.048% active | AID 2606; in the data active = inhibition above about 38%;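 also: extracellular domain of Rv3671c used as enzyme; 0% = enzyme with DMSO and 100% = no enzyme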
GDH-TPI inh = counter-screen for M. tuberculosis FBA inhibitors: GDH-TPI coupled enzymes. GDH-TPI coupled enzyme counterscreen, NADH absorbance. inhibition, % at 4.8 µM. 360,000 tested, 1.2% active. AID 588335; in the data active = inhibition above about 30%;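 also: 0% = DMSO wells and 100% = wells lacking the enzyme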
Mtb betalactam = beta-lactam sensitization of Mtb H37Rv; inhibition, % at 25 µM; 330,000 tested, 0.27% active; M. tuberculosis H37Rv growth with meropenem, percent inhibition; call rule not given here;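 also: growth measured after seven days incubation then overnight dye step; 0% = bacteria only wells and 100% = bacteria with antibiotic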
UGM FP inh = blocks M. tuberculosis UGM enzyme; P9WIQ1; purified UGM, fluorescence polarization probe displacement; inhibition, % at 10 µM; 320,000 tested, 0.06% active; AID 504406; in the data active = inhibition above about 10%, passing the limit was not always enough; inconclusive = no clear call, values can overlap the other calls
* hit, by the source's call.

`CC(CC(=O)Nc1ccc2c(c1)c(=O)n(C)n2Cc1cccc(C(F)(F)F)c1)C(F)(F)F` (configuration not stated) gave Mtb FBA inh 126* and GDH-TPI inh 5.
Screening CC(=O)c1ccc(N2CCN(C(=O)C3CCC3)CC2)cc1 returned Mtb FBA inh 0, Rv3671c inh -5, GDH-TPI inh 45*, Mtb betalactam 11 and UGM FP inh -2.
For NC1=NC(=O)/C(=C\c2cccs2)S1 the results were Mtb FBA inh -9, Rv3671c inh 3, GDH-TPI inh 48*, Mtb betalactam -8 and UGM FP inh 2.
For COc1ccccc1/C=N\Nc1cn[nH]c(=O)c1Cl the results were Mtb FBA inh 3, Rv3671c inh 1, GDH-TPI inh 25, Mtb betalactam -2 and UGM FP inh 2.
`C=C1CC(C(=O)N/N=C/c2ccc(O)cc2)C1` gave Mtb FBA inh 4, Rv3671c inh -7, GDH-TPI inh 4, Mtb betalactam -10 and UGM FP inh 2.
For CC(C)CCOC(=O)c1c(N)n(CC2CCCO2)c2nc3ccccc3nc12 (configuration not stated) the results were Mtb FBA inh 149*, Rv3671c inh -34, GDH-TPI inh 21, Mtb betalactam 9 and UGM FP inh -1.
For C(=N\Nc1nc2ccccc2[nH]1)/c1cccc2nccnc12 the results were Mtb FBA inh -4, Rv3671c inh 19, GDH-TPI inh 9, Mtb betalactam 45 and UGM FP inh -4.
`O=C(Nc1ccccc1)Nc1cccc(-c2cn3cccnc3n2)c1` gave Mtb FBA inh 4, Rv3671c inh -11, GDH-TPI inh 10, Mtb betalactam -11 and UGM FP inh 1.
Cc1ccc(-n2ccc(=O)c(C(=O)Nc3ccc(S(=O)(=O)Nc4nccc(C)n4)cc3)n2)cc1 was read as Mtb FBA inh -4, Rv3671c inh 4, GDH-TPI inh 35*, Mtb betalactam 1 and UGM FP inh 1.
Cc1ccc(N/C=C(/C#N)c2ccsc2)cc1 was read as Mtb FBA inh -2, Rv3671c inh 3, GDH-TPI inh 22, Mtb betalactam 92 and UGM FP inh -2.
For O=C(/C=C/c1cccc(Oc2ccccc2)c1)N1CCOCC1 the results were Mtb FBA inh -1, Rv3671c inh -4, GDH-TPI inh 9, Mtb betalactam 6 and UGM FP inh -2.
For Cc1n[nH]c(C)c1S(=O)(=O)N1CCN(S(=O)(=O)c2cccc(F)c2)CC1 the results were Mtb FBA inh -2 and GDH-TPI inh 2.
Screening COc1ccccc1NC(=S)NC(=O)c1ccc(-c2ccc(Cl)cc2)o1 returned Mtb FBA inh 2, Rv3671c inh 1, GDH-TPI inh 16, Mtb betalactam -6 and UGM FP inh 4.
Cc1ccc(-c2nc3ncccc3o2)cc1N was read as Mtb FBA inh -4, Rv3671c inh 6, GDH-TPI inh 3, Mtb betalactam 3 and UGM FP inh 1.
CC(C)(C)NC(=O)CSc1nc(N)cc(=O)[nH]1 was read as Mtb FBA inh 0, Rv3671c inh -7, GDH-TPI inh 1, Mtb betalactam -2 and UGM FP inh 2.
Screening COc1ccc(N2CCN(C(=O)c3ccc4[nH]c(C)c(C)c4c3)CC2)cc1 returned Mtb FBA inh 1, Rv3671c inh 7, GDH-TPI inh -1, Mtb betalactam 75 and UGM FP inh 0.
Screening O=C(N/N=C/c1sc(=O)n(-c2ccccc2)c1Cl)c1ccccc1 returned Mtb FBA inh -4, Rv3671c inh -5, GDH-TPI inh 31*, Mtb betalactam 4 and UGM FP inh -5.
`CC(C)n1cc(C(=O)N(CC(=O)NC2CCCC2)Cc2ccccc2)cn1` gave Mtb FBA inh -1, Rv3671c inh -8, GDH-TPI inh 8, Mtb betalactam -7 and UGM FP inh 2.
Cc1cc([N+](=O)[O-])nn1CCCC(=O)Nc1cccc(Cl)c1Cl was read as Mtb FBA inh -3, Rv3671c inh -3, GDH-TPI inh -5, Mtb betalactam -6 and UGM FP inh 2.
For CCN(CC)c1ccc(/C=N/NC(=O)Cc2cccs2)c(O)c1 the results were Mtb FBA inh 0, Rv3671c inh 13, GDH-TPI inh 38*, Mtb betalactam -3 and UGM FP inh 0.
Screening CCN(CC)c1nc(N)c2c(N)nc3c(c2c1C#N)CC(c1ccccc1)O3 (configuration not stated) returned Mtb FBA inh 15, Rv3671c inh 1, GDH-TPI inh 9, Mtb betalactam 0 and UGM FP inh 2.
`CCOC(=O)c1cc2ccc(OC(=O)c3ccco3)cc2oc1=O` gave Mtb FBA inh active, Rv3671c inh -1, GDH-TPI inh 9, Mtb betalactam 6 and UGM FP inh -1.
CCOc1cc(NC(=S)NCC2CCCO2)c(OCC)cc1NC(=O)c1cccc(F)c1 (configuration not stated) was read as Mtb FBA inh 5, Rv3671c inh 2, GDH-TPI inh 6, Mtb betalactam -9 and UGM FP inh -3.
For Oc1cccc(Nc2ncnc3ccccc23)c1 the results were Mtb FBA inh 1, Rv3671c inh -9, GDH-TPI inh 11, Mtb betalactam 2 and UGM FP inh -2.
`Cn1c(N/N=C/c2c[nH]c3ccccc23)nc2ccccc21` gave Mtb FBA inh 2, Rv3671c inh 13, GDH-TPI inh 58*, Mtb betalactam 66 and UGM FP inh 0.
Screening Cc1c(C)c2ccc(O)c(CN3CCN(C)CC3)c2oc1=O returned Mtb FBA inh active, GDH-TPI inh 14, Mtb betalactam 1 and UGM FP inh -1.
For COc1ccc(OC)c2c1sc(=NC(=O)c1ccco1)n2C the results were Mtb FBA inh 0, Rv3671c inh -16, GDH-TPI inh 34*, Mtb betalactam 2 and UGM FP inh -5.
Cc1ccc(CNc2oc(-c3cccs3)nc2C#N)cc1 was read as Mtb FBA inh active, Rv3671c inh 0, GDH-TPI inh 7, Mtb betalactam 5 and UGM FP inh -2.
For COc1cc(OCc2ccccc2)c(C(=O)/C=C/c2ccc3c(c2)OCO3)c(OC)c1OC the results were Mtb FBA inh 2, Rv3671c inh -5, GDH-TPI inh 50*, Mtb betalactam -3 and UGM FP inh 5.
For O=C(NN=Cc1ccc2c(c1)OCO2)c1ccncc1 the results were Mtb FBA inh 0 and GDH-TPI inh 33*.
`COc1ccc2c(c1)c1nc3ccccc3nc1n2CC(=O)OC(C)C` gave Mtb FBA inh 0, Rv3671c inh 3, GDH-TPI inh 10, Mtb betalactam 7 and UGM FP inh 19*.
`Cc1c(NS(=O)(=O)c2cccc(C(=O)NCc3cccc(Cl)c3)c2)c(=O)n(-c2ccccc2)n1C` gave Mtb FBA inh 1 and GDH-TPI inh -6.
`O=C(/C=C/c1ccc2c(c1)OCO2)c1c(O)n(CCc2ccccc2)c(=O)[nH]c1=O` gave Mtb FBA inh 2, Rv3671c inh -3, GDH-TPI inh -5, Mtb betalactam 99 and UGM FP inh 26*.
